Test results published in PubChem BioAssay.
Active and inactive are the calls of the source. Unless noted, how the calls were made is not given here.

Assays:
[1] = system: Wnt5a (protein binding on small-molecule microarray); assay: small molecules binding Wnt5a protein – biophysical, small-molecule microarray, 635/667 nm fluorescence, primary screen (AID 1142); settings: 635 nm fluorescence, higher = more signal;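 further: fluorescence read at 667 nm with signal to noise per printed feature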
[2] = ATP-based viability of Huh7 replicon cells – cell-based, CellTiter-Glo luminescence, basal, 48 h, cytotoxicity control for HCV replication inhibitor project, primary screen (AID 1143); settings: higher = more signal, called active from +8 up or from −8 down;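 further: Huh7 hepatoma cells carrying a hepatitis C replication reporter with no stimulus; test concentration not given here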
[3] = Pseudomonas biofilm growth suppression – PAO1 strain, BacTiter-Glo luminescence, LB-PBS, primary screen (AID 1144); settings: P. aeruginosa PAO1 biofilm, 12 h, higher = more signal
[4] = basal CRE-LacZ reporter activity in PC12 – cell-based, unstimulated, primary screen (AID 1145); settings: no forskolin, luminescence, 4.5 h, higher = more signal, called active from +8 up or from −8 down
[5] = forskolin-driven CRE-LacZ activity in PC12 – cell-based, CRE-LacZ reporter, forskolin-stimulated, primary screen (AID 1146); settings: luminescence, 4.5 h, higher = more signal, called active from +8 up or from −8 down;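 further: PC12 cells with 6xCRE LacZ reporter stimulated by forskolin 10 µM; beta-galactosidase reporter signal reflecting CREB driven transcription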
[6] = target: Streptavidin (Streptomyces avidinii) (UniProt P22629); assay: compounds binding control protein streptavidin – biophysical, small-molecule microarray, 635/667 nm fluorescence, artefact control for SMM compound annotation, primary screen (AID 1147); settings: higher = more signal;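 further: signal reflects streptavidin binding to arrayed compounds as a control protein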
[7] = probe aInhba binding on compound microarray – biochemical, small-molecule microarray, 635/667 nm fluorescence, primary screen (AID 1148); settings: higher = more signal;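 further: score merges 667nm spot fluorescence with signal-to-noise for antibody binding to printed compounds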
Torsin-1A (Homo sapiens) [8] = target: Torsin-1A (Homo sapiens) (UniProt O14656); assay: TOR1A wild-type binding on microarray – cell lysate, small-molecule microarray, lysate, 635/667 nm, primary screen (AID 1149); settings: COS7 hTOR1A-WT lysate, 635 nm fluorescence, higher = more signal
Torsin-1A (Homo sapiens) [9] = target: Torsin-1A (Homo sapiens) (UniProt O14656); assay: torsin A mutant lysate binding on microarrays – cell lysate, small-molecule microarray, COS7 lysate, 635/667 nm fluorescence, primary screen (AID 1150); settings: COS7 hTOR1A mutant lysate, 635 nm fluorescence, higher = more signal;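 further: score pools 667 nm emission and signal to noise measuring lysate protein binding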
[10] = system: Sonic hedgehog protein (Shh); assay: Sonic hedgehog microarray binding compounds – biochemical, small-molecule microarray, 635/667 nm fluorescence, primary screen (AID 1151); settings: 635 nm fluorescence, higher = more signal;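 further: Shh protein binding to compounds spotted on small-molecule microarray slides; score combines spot fluorescence intensity with signal-to-noise across triplicate slides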

Chain of Streptavidin (Streptomyces avidinii) (P22629 whole entry, looked up): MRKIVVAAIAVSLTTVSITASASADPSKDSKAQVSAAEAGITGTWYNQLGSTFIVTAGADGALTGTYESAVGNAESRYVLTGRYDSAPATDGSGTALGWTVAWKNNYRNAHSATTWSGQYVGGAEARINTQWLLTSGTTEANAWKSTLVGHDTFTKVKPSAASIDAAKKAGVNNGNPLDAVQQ
Chain of Torsin-1A (Homo sapiens) (O14656 whole entry, looked up): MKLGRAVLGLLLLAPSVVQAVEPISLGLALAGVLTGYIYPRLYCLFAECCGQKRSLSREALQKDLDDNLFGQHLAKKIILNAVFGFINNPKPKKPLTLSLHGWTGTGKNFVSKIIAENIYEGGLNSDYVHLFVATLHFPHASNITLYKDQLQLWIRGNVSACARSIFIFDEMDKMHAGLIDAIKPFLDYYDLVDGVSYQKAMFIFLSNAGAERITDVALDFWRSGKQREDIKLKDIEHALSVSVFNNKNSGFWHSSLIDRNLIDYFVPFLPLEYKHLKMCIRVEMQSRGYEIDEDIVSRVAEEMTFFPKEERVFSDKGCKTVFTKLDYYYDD

## C=C(C(=O)CC[C@@H](OC(=O)c1ccccc1-c1ccccc1C(=O)O)c1cccc(OCCO)c1)C(C)C
[1]
  composite z-score: 0.655
[2]
  z-score: 0.954 (inactive)
[3]
  z-score: -0.417 (inactive)
[4]
  z-score: 2.16 (inactive)
[5]
  z-score: 2.88 (inactive)
[6]
  composite z-score: -0.364
[7]
  composite z-score: 0.0391
Torsin-1A (Homo sapiens) [8]
  composite z-score: 2.85
Torsin-1A (Homo sapiens) [9]
  composite z-score: 1.59
[10]
  composite z-score: 1.95

## CCCCC=C[C@@H](NC(=O)C(C)(C)C)c1ccccc1
[1]
  composite z-score: 0.5
[2]
  z-score: -2.89 (inactive)
[3]
  z-score: 0.124 (inactive)
[4]
  z-score: -0.185 (inactive)
[5]
  z-score: 1.67 (inactive)
[6]
  composite z-score: 0.761
[7]
  composite z-score: 0.353
Torsin-1A (Homo sapiens) [8]
  composite z-score: 0.226
Torsin-1A (Homo sapiens) [9]
  composite z-score: 0.487
[10]
  composite z-score: -0.0371

## CN1C(=O)C2C=CC(C(O)COCc3ccccc3)N(Nc3ccc([N+](=O)[O-])cc3[N+](=O)[O-])C2C1=O (stereo not given)
[1]
  composite z-score: 0.727
[2]
  z-score: 0.615 (inactive)
[3]
  z-score: -0.73 (inactive)
[4]
  z-score: 1.01 (inactive)
[5]
  z-score: -0.252 (inactive)
[6]
  composite z-score: -0.387
[7]
  composite z-score: 0.0442
Torsin-1A (Homo sapiens) [8]
  composite z-score: -0.306
Torsin-1A (Homo sapiens) [9]
  composite z-score: 0.713
[10]
  composite z-score: -0.997

## CO[C@H]1O[C@H](CO)[C@@H](OC(=O)Nc2cccc(F)c2)[C@H](OC(=O)c2cc3ccccc3[nH]2)[C@H]1OC(=O)c1cc2ccccc2[nH]1
[1]
  composite z-score: -0.363
[2]
  z-score: -3.31 (inactive)
[3]
  z-score: -1.02 (inactive)
[4]
  z-score: 1.03 (inactive)
[5]
  z-score: -0.679 (inactive)
[6]
  composite z-score: -0.256
[7]
  composite z-score: -0.128
Torsin-1A (Homo sapiens) [8]
  composite z-score: -0.536
Torsin-1A (Homo sapiens) [9]
  composite z-score: -0.18
[10]
  composite z-score: -0.111

## CCOC(=O)C[C@H]1[C@H](OC(=O)c2ccccc2-c2ccccc2)[C@@H](NC(=O)CC(C)C)c2cc(OCCCO)ccc2N1C(=O)c1ccccc1
[1]
  composite z-score: 0.167
[2]
  z-score: -0.715 (inactive)
[3]
  z-score: -0.829 (inactive)
[4]
  z-score: 1.94 (inactive)
[5]
  z-score: -0.103 (inactive)
[6]
  composite z-score: -0.31
[7]
  composite z-score: -0.0178
Torsin-1A (Homo sapiens) [8]
  composite z-score: -0.278
Torsin-1A (Homo sapiens) [9]
  composite z-score: -0.161
[10]
  composite z-score: 1.51

## CC1C2C(CCCO)=CC(C3C(=O)N(C(N)=O)C(=O)C23)N1Cc1cccc(OC(F)(F)F)c1 (stereo not given)
[1]
  composite z-score: -0.0205
[2]
  z-score: 0.897 (inactive)
[3]
  z-score: 0.206 (inactive)
[4]
  z-score: -0.233 (inactive)
[5]
  z-score: 0.693 (inactive)
[6]
  composite z-score: 0.664
[7]
  composite z-score: -0.0531
Torsin-1A (Homo sapiens) [8]
  composite z-score: 0.438
Torsin-1A (Homo sapiens) [9]
  composite z-score: 0.6
[10]
  composite z-score: 0.396

## O=C1C[C@@](C(=O)NCC(F)(F)F)(c2ccc([N+](=O)[O-])cc2)[C@@H](c2ccc(CO)cc2I)N1CC12CC3CC(CC(C3)C1)C2
[1]
  composite z-score: 0.437
[2]
  z-score: -5.73 (inactive)
[3]
  z-score: -1.44 (inactive)
[4]
  z-score: 0.558 (inactive)
[5]
  z-score: -1.01 (inactive)
[6]
  composite z-score: 0.229
[7]
  composite z-score: 0.0167
Torsin-1A (Homo sapiens) [8]
  composite z-score: -0.286
Torsin-1A (Homo sapiens) [9]
  composite z-score: -0.251
[10]
  composite z-score: 1.53

## COc1cc2c(cc1OC)CN(C(=O)[C@@H]1[C@H]3C(=O)O[C@H](c4ccccc4)[C@H](c4ccccc4)N3[C@H](c3ccc(O)cc3)[C@@]13C(=O)Nc1ccc(C#CC4=CCCCC4)cc13)CC2
[1]
  composite z-score: 0.236
[2]
  z-score: -1.56 (inactive)
[3]
  z-score: -0.376 (inactive)
[4]
  z-score: -0.375 (inactive)
[5]
  z-score: -0.493 (inactive)
[6]
  composite z-score: 1.03
[7]
  composite z-score: 0.271
Torsin-1A (Homo sapiens) [8]
  composite z-score: 0.335
Torsin-1A (Homo sapiens) [9]
  composite z-score: 0.794
[10]
  composite z-score: 1.07

## COc1ccc(C(O)C2C=CC3C(=O)N(C)C(=O)C3N2Nc2ccccc2)cc1 (stereo not given)
[1]
  composite z-score: -0.0927
[2]
  z-score: -2.05 (inactive)
[3]
  z-score: -0.371 (inactive)
[4]
  z-score: -0.143 (inactive)
[5]
  z-score: 0.459 (inactive)
[6]
  composite z-score: 1.41
[7]
  composite z-score: 0.195
Torsin-1A (Homo sapiens) [8]
  composite z-score: 0.271
Torsin-1A (Homo sapiens) [9]
  composite z-score: 0.994
[10]
  composite z-score: 0.011

## COc1cccc(C)c1NC(=O)O[C@H]1[C@H](OC(=O)Nc2ccccc2-c2ccccc2)[C@@H](OC(=O)Nc2ccccc2-c2ccccc2)[C@@H](OC)O[C@@H]1CO
[1]
  composite z-score: 0.933
[2]
  z-score: -5.6 (inactive)
[3]
  z-score: -0.325 (inactive)
[4]
  z-score: 1.13 (inactive)
[5]
  z-score: -1.05 (inactive)
[6]
  composite z-score: 1
[7]
  composite z-score: 0.179
Torsin-1A (Homo sapiens) [8]
  composite z-score: 0.631
Torsin-1A (Homo sapiens) [9]
  composite z-score: 1.23
[10]
  composite z-score: 0.457

## COc1ccc(C(=O)Nc2ccc(CN3C(=O)[C@@]4(O[C@@H](CC(=O)N(CCO)Cc5ccccc5)[C@H]([Si](C)(C)c5ccc(OC)cc5)[C@H]4C)c4ccccc43)cc2)cc1
[1]
  composite z-score: 0.353
[2]
  z-score: -5.7 (inactive)
[3]
  z-score: -0.376 (inactive)
[4]
  z-score: -0.533 (inactive)
[5]
  z-score: -0.0361 (inactive)
[6]
  composite z-score: 0.675
[7]
  composite z-score: -0.179
Torsin-1A (Homo sapiens) [8]
  composite z-score: 0.438
Torsin-1A (Homo sapiens) [9]
  composite z-score: -0.0394
[10]
  composite z-score: 1.59
